GPR151 ag: activators of human GPR151, primary screen, cell-based, PathHunter beta-arrestin, luminescence; G-protein coupled receptor 151 (Homo sapiens), Q8TDV0; PathHunter beta-arrestin GPR151 cells; activation, % at 11.2 µM; hit rate 1% among 650,000; AID 1508602, 2020; in the data active means activation above about 4.9%
FBW7 activator: FBW7 E3 ligase activators, primary screen, biochemical, AlphaScreen, human; AlphaScreen FBW7–phospho-cyclin E peptide binding, activator screen; normalized activity (activation), % at 26.1 µM; hit rate 0.13% among 650,000; AID 1259310, 2017; in the data active means normalized activity above about 1.9%;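 further: purified mutant Fbw7 with reduced substrate affinity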
TEAD-YAP inh: TEAD-YAP interaction inhibition, primary screen, TEAD-YAP interaction inhibitor project, luminescence, HEK-TIYL cells | AID 1259422, 2018 | TEAD-Gal4/YAP UAS-luciferase luminescence | inhibition, % at 9.12 µM | hit rate 1.4% among 640,000; in the data active means inhibition above about 32%
MITF inh: MITF inhibitors, primary screen, biochemical, AlphaScreen, human | Microphthalmia-associated transcription factor (Homo sapiens), O75030 | AlphaScreen MITF homodimerization, bead proximity signal | inhibition, % at 2.6 µM | hit rate 0.91% among 650,000; in the data active means inhibition above about 50%
GPR151 confirm: GPR151 activators, triplicate retest, confirmation, cell-based, PathHunter beta-arrestin, luminescence; shares compounds with GPR151 ag; GPR151 PathHunter beta-arrestin cells, 90 min; % of EA-reagent control over plate median; activation, % at 11.2 µM; 6,700 tested, under 10 active; AID 1508609, 2020;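 active means mean percent activation across replicates above the confirmation screen cutoff of 4.91%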
GPR119 ag: GPR119 activators in beta-arrestin cells, counter-screen for GPR151 activator project, cell-based, PathHunter beta-arrestin, luminescence, triplicate; AID 1508611, 2020; activation, % at 11.2 µM; 90 min; 0 = compound-well median, 100 = enzyme-acceptor control; shares compounds with GPR151 ag; hit rate 0.3% among 6,700;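 active means mean percent activation in the counterscreen above 29.09%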;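 further: counterscreen on off-target GPR119 to flag nonselective hits from the GPR151 activator screen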
Target sequence (Q8TDV5 whole entry, looked up): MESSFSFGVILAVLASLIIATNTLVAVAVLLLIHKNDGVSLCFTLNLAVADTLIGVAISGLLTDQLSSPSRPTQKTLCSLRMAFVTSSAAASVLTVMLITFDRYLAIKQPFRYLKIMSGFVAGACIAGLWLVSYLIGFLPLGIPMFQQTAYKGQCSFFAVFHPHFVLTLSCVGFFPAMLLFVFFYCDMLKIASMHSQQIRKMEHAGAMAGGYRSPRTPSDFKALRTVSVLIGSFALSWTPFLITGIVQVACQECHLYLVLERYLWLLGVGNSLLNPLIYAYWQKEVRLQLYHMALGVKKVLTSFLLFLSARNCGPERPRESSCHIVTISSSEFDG
Each line names hits and unclear results; the compound was inactive in the other large screens (follow-up assays come after a bar, where shown); ! = a repeat was not active. This is a sample that favours compounds with a hit; in the whole collection about 3.5% have one here.

CCOC(=O)c1ccccc1NC(=O)Nc1ccc(F)cc1	GPR151 ag 7.5 | GPR151 confirm inactive | GPR119 ag inactive
CC(C)n1c(Nc2ccnn2C)nc2c(Nc3ccc(N4CCOCC4)cc3)ncnc21	GPR151 ag 5.5 | GPR151 confirm inactive | GPR119 ag inactive
Cc1ccccc1-c1nc(-c2ccc(Br)cc2)no1	none
CN(C)c1cccc(C(=O)OCc2nnc(-c3ccccc3)o2)c1	GPR151 ag 6.6 | GPR151 confirm inactive | GPR119 ag inactive
COc1ccc(-c2nc3c[n+](CC(N)=O)ccn3c2Nc2ccccc2C)cc1	GPR151 ag 6.7 | GPR151 confirm inactive | GPR119 ag inactive
O=C(N1CCOCC1)N1CCN(Cc2ccc3c(c2)OCO3)CC1	GPR151 ag 6.1 | GPR151 confirm inactive | GPR119 ag inactive
CCN(CC)c1ccc(NC(=O)/C=C\c2ccccc2)cc1	none
CCOC(=O)c1c(NC(=O)c2ccccc2F)sc(C(=O)Nc2ccccc2C)c1C	GPR151 ag 7.9 | GPR151 confirm inactive | GPR119 ag inactive
CCOC(=O)n1nc(Cc2ccncc2)c2ccccc2c1=O	GPR151 ag 5.2 | GPR151 confirm inactive | GPR119 ag inactive
O=C(NCc1cccc(C(F)(F)F)c1)c1cnc(-c2ccccc2)s1	GPR151 ag 7.6 | GPR151 confirm inactive | GPR119 ag inactive
Cc1cc(NC(=O)c2ccc3c(c2)S(=O)(=O)c2ccccc2C3=O)n(-c2ccccn2)n1	none
CCCCOc1ccc(-c2nnc(-c3ccc(-c4ccccc4)cc3)o2)cc1	GPR151 ag 5.5 | GPR151 confirm inactive | GPR119 ag inactive
Fc1ccc(-c2nnc3sc(CN4CCc5ccccc5C4)cn23)cc1	none
CCOC(=O)C1=C(CSc2nnc(NCc3ccccc3)s2)NC(=O)NC1C (stereo not drawn)	none
O=[N+]([O-])c1ccc(N2CCN(c3ncnc4c3c(-c3ccccc3)cn4-c3ccc(Br)cc3)CC2)cc1	GPR151 ag 5.0 | GPR151 confirm inactive | GPR119 ag inactive
O=C(Cn1ccc([N+](=O)[O-])n1)NCc1cccnc1	GPR151 ag 8.9 | GPR151 confirm inactive | GPR119 ag inactive
O=C(NCCc1ccccc1)c1nn2c(C(F)(F)F)cc(-c3cccs3)nc2c1Cl	none
CCC(=O)Nc1sc2c(c1C(=O)Nc1ccccc1C(=O)OC)CCC(C(C)(C)C)C2 (stereo not drawn)	GPR151 ag 5.2 | GPR151 confirm inactive | GPR119 ag inactive
Brc1ccc2c(ccc[n+]2C/C=C/c2ccccc2)c1	GPR151 ag 6.2 | GPR151 confirm inactive | GPR119 ag inactive
Cn1c(Nc2nc(NCc3ccccc3)c3ncn(C4CCCCC4)c3n2)nc2ccccc21	none
Cc1nnc(SCC(=O)Nc2ccc(Br)cc2C)s1	none
CCc1ccccc1NC(=O)C(CCS(C)(=O)=O)NC(C)=O (stereo not drawn)	none
CC(C)CC(NCCC(O)c1ccccc1)C(=O)O (stereo not drawn)	GPR151 ag 8.3 | GPR151 confirm inactive | GPR119 ag inactive
CCOc1ccc(/C=N/NC(=O)c2ccccc2C)cc1	none
COc1ccc(C2=CC(c3cc(OC)c(OC)c(OC)c3)n3nnnc3N2)cc1 (stereo not drawn)	GPR151 ag 7.3, TEAD-YAP inh 61 | GPR151 confirm inactive | GPR119 ag inactive
CN1CSC2=C(C#N)C(c3cccc(OCc4ccccc4)c3)CC(=O)N2C1 (stereo not drawn)	GPR151 ag 8.7 | GPR151 confirm inactive | GPR119 ag inactive
O=C(Cn1ncc2c1-c1ccccc1OC2)NC1CCCc2ccccc21 (stereo not drawn)	none
CC1(C)CC(=O)C2=C(C1)N(c1cccc(C(F)(F)F)c1)C(N)=C(C#N)C2c1ccc2c(c1)OCO2 (stereo not drawn)	none
COCCn1c(SCc2ccc(F)cc2)nc2c([nH]c3ccccc32)c1=O	none

Assay outcomes: PubChem, The Scripps Research Institute Molecular Screening Center
